Source: the supplement of paper PMC6411743
± gives the standard deviation of the averaged measurements. Targets with the largest changes are over-represented here; the source holds about 6,500 in all.

Compound: Nc1ncnc2c1ncn2[C@@H]1O[C@H](COP(=O)(O)OP(=O)(O)OP(=O)(O)O)[C@@H](O)[C@H]1O [adenosine triphosphate]
Test: NP40-soluble protein abundance relative to vehicle (solubility fold change) (ratio); higher = more soluble protein in presence of ATP
How it was run: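 Eight concentrations, 0.1 to 10 mM, were tested on Jurkat crude lysate for 10 min at room temperature and then 3 min at 37 °C, in three independent experiments. The lysate was solubilised with 0.8% NP40 and benzonase, ultracentrifuged, and the supernatant TMT-labelled for LC-MS/MS. Each value is the fold change against the detergent-processed vehicle in its own replicate, from vsn-normalised intensities.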

Sequence of UniProt P05423 (P05423 whole entry): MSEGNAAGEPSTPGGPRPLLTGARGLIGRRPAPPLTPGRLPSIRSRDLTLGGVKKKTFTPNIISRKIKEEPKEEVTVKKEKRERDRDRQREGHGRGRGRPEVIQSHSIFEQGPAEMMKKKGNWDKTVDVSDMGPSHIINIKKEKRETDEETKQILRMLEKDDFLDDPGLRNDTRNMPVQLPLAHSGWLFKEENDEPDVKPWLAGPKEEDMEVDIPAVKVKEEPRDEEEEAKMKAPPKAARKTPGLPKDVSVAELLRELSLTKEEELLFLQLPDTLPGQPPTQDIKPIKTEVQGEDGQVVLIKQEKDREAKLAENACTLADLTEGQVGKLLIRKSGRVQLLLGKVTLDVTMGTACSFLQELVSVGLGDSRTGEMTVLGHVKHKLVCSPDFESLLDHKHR
Sequence of UniProt P28161 (P28161 whole entry): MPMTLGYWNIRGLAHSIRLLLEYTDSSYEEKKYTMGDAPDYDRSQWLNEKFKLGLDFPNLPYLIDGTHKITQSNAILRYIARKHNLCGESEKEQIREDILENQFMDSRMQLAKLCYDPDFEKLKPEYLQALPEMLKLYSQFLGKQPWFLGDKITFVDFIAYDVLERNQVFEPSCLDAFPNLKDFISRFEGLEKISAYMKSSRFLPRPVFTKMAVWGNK
Sequence of UniProt P10746 (P10746 whole entry): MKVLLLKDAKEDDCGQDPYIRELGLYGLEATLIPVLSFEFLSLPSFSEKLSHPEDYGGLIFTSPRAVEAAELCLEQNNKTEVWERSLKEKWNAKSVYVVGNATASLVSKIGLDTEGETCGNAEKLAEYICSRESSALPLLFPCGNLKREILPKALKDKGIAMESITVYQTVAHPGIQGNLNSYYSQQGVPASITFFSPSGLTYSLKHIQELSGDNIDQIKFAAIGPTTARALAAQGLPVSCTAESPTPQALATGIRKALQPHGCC
Sequence of UniProt P42285 (P42285 whole entry): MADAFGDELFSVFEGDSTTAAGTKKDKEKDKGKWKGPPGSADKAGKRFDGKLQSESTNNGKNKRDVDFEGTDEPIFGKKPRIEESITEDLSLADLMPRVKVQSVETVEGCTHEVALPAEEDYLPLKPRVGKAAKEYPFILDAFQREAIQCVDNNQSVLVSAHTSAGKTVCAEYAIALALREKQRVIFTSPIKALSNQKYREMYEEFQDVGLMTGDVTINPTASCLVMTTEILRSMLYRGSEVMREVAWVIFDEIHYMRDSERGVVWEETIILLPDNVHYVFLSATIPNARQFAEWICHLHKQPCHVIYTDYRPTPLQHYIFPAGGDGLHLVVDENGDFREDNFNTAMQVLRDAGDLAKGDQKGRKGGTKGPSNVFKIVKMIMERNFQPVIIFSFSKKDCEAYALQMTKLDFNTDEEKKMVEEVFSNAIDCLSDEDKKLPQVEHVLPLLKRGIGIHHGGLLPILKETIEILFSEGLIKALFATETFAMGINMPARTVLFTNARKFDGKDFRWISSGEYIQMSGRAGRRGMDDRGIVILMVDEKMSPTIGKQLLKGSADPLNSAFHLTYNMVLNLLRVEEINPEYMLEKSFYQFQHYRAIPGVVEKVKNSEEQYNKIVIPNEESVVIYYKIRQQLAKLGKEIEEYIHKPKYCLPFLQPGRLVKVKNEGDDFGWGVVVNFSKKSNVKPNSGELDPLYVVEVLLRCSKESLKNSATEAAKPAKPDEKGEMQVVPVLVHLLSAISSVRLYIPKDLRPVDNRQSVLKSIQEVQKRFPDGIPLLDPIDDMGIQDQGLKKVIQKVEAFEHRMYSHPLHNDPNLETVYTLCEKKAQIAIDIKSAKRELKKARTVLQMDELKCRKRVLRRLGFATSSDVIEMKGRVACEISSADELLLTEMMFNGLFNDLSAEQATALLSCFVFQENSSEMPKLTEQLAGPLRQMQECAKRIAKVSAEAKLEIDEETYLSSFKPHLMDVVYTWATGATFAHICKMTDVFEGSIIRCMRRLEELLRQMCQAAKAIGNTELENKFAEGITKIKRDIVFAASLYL
Sequence of UniProt P42696 (P42696 whole entry): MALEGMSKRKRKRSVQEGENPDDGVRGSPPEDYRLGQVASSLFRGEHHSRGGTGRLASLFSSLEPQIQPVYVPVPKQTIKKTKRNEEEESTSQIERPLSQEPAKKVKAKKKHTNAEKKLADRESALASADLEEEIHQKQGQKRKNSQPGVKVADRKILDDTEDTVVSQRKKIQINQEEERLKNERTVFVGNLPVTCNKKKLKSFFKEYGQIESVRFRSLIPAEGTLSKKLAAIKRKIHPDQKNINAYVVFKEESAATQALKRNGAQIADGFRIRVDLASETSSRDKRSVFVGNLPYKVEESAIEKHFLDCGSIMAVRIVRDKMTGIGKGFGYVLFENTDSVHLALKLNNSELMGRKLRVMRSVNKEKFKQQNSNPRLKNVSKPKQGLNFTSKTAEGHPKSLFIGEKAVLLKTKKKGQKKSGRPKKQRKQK
Sequence of UniProt P49711 (P49711 whole entry): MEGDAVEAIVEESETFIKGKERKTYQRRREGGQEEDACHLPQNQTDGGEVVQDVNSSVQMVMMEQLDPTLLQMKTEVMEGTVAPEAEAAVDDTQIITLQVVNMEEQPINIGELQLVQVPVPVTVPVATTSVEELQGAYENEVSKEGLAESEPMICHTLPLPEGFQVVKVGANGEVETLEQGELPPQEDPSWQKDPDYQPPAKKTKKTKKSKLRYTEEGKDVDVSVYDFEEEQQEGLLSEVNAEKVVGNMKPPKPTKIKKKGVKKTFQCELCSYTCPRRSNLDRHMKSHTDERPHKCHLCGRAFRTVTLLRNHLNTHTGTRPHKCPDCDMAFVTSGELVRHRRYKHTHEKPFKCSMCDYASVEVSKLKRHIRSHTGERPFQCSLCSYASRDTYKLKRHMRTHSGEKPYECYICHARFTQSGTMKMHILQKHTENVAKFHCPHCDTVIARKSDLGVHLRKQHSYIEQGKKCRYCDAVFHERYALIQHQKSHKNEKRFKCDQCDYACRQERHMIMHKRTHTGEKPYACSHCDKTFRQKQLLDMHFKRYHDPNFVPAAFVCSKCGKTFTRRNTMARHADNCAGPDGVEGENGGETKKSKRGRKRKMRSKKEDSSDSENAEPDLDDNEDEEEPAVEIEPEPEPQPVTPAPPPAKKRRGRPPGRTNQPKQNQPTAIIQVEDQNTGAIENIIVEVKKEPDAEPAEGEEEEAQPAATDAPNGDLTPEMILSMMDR
Sequence of UniProt P50990 (P50990 whole entry): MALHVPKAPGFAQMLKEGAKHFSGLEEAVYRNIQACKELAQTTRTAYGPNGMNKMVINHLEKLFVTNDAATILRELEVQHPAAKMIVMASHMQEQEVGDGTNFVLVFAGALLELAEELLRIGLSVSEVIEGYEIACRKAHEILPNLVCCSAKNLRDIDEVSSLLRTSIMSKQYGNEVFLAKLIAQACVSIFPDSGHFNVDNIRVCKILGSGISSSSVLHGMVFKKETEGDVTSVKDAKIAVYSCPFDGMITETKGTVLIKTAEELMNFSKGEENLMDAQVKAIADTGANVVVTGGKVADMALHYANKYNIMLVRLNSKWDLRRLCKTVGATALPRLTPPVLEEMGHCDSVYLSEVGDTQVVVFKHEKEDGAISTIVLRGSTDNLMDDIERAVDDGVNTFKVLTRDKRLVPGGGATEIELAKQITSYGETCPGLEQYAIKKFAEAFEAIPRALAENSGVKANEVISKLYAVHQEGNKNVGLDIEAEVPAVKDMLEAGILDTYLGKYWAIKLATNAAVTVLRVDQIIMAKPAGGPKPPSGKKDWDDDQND
Sequence of UniProt P09012 (P09012 whole entry): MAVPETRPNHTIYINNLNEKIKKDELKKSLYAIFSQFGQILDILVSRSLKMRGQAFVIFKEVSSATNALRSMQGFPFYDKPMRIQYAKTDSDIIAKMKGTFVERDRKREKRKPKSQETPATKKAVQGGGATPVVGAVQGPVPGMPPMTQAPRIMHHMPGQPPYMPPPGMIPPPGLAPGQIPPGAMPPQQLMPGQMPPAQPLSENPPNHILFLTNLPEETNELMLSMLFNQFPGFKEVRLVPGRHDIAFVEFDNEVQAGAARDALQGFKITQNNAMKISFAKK
Sequence of UniProt P61225 (P61225 whole entry): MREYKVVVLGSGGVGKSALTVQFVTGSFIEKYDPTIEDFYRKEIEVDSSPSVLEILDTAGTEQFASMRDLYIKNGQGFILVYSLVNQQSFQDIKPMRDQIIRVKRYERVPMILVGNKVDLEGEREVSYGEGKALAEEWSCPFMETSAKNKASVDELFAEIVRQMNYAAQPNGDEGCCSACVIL
Sequence of UniProt P49756 (P49756 whole entry): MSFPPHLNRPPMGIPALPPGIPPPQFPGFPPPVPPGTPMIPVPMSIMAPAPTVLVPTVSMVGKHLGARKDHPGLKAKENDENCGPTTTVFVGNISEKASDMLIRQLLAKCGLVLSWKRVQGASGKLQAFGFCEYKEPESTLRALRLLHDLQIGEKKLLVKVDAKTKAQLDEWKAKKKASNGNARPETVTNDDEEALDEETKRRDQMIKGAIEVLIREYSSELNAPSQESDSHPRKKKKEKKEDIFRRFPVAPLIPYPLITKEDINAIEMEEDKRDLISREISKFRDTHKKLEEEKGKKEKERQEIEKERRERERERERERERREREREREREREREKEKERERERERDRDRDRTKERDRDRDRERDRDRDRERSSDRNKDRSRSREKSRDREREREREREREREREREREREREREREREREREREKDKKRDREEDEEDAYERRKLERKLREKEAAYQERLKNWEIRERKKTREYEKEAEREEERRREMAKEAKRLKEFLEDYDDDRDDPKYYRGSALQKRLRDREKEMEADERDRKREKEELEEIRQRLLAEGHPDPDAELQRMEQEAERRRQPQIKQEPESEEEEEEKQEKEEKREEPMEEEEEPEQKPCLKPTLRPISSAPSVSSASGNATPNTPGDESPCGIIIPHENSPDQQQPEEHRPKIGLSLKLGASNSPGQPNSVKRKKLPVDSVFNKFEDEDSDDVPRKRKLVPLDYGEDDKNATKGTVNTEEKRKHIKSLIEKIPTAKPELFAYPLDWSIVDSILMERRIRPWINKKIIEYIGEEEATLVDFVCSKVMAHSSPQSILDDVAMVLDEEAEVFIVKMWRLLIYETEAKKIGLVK

Target	NP40-soluble protein abundance (concentration: 1mM)	NP40-soluble protein abundance (concentration: 2mM)	NP40-soluble protein abundance (concentration: 4mM)	NP40-soluble protein abundance (concentration: 6mM)	NP40-soluble protein abundance (concentration: 8mM)	NP40-soluble protein abundance (concentration: 10mM)
CTCF (UniProt P49711)	1.02 ± 0.027	0.993 ± 0.036	0.972 ± 0.034	0.895 ± 0.046	0.927 ± 0.032	0.894 ± 0.027
SNRPA (UniProt P09012)	1.01 ± 0.067	0.989 ± 0.09	0.973 ± 0.093	0.984 ± 0.1	0.992 ± 0.032	0.97 ± 0.006
RBM34 (UniProt P42696)	1.16 ± 0.026	1.21 ± 0.059	1.4 ± 0.097	1.57 ± 0.1	1.7 ± 0.18	1.85 ± 0.21
UniProt P61225	1.01 ± 0.074	0.921 ± 0.091	0.92 ± 0.082	0.846 ± 0.11	0.932 ± 0.065	0.932 ± 0.016
POLR3D (UniProt P05423)	0.986 ± 0.095	0.962 ± 0.062	0.949 ± 0.071	0.963 ± 0.12	0.965 ± 0.064	0.963 ± 0.065
UROS (UniProt P10746)	0.973 ± 0.029	0.988 ± 0.041	0.98 ± 0.061	0.968 ± 0.038	0.95 ± 0.059	0.927 ± 0.054
UniProt P54274|P54274-2	1.14 ± 0.12	1.27 ± 0.17	1.43 ± 0.17	1.69 ± 0.26	1.58 ± 0.25	1.88 ± 0.35
UniProt P67870|Q5SRQ6	0.972 ± 0.024	1 ± 0.021	1.013 ± 0.0063	1.05 ± 0.067	1.07 ± 0.019	1.04 ± 0.017
RBM25 (UniProt P49756)	1.21 ± 0.074	1.33 ± 0.12	1.68 ± 0.22	2.25 ± 0.24	2.63 ± 0.34	3.08 ± 0.38
UniProt P08134|Q5JR08	0.974 ± 0.053	0.998 ± 0.031	0.975 ± 0.024	1 ± 0.05	0.957 ± 0.067	0.971 ± 0.027
TPMT (UniProt P51580)	1 ± 0.084	1 ± 0.077	0.985 ± 0.064	0.954 ± 0.12	0.992 ± 0.057	0.979 ± 0.044
UniProt P21675|P21675-12|P21675-2|P21675-3|P21675-4|P21675-5|P21675-6|P21675-7|P21675-9	1.11 ± 0.067	1.11 ± 0.048	1.11 ± 0.066	1.15 ± 0.14	1.2 ± 0.079	1.19 ± 0.091
C1QBP (UniProt Q07021)	1.15 ± 0.48	0.69 ± 0.36	1.21 ± 0.26	0.585 ± 0.18	1.19 ± 0.24	0.587 ± 0.2
UniProt P38398|P38398-7|P38398-4|P38398-8	1.02 ± 0.011	1.05 ± 0.071	1.03 ± 0.035	1.03 ± 0.086	1.02 ± 0.081	1.06 ± 0.03
UniProt P26639	1 ± 0.1	0.988 ± 0.075	0.95 ± 0.078	0.928 ± 0.11	0.989 ± 0.054	0.949 ± 0.042
UniProt P62253	1.06 ± 0.053	1.05 ± 0.071	1 ± 0.07	1.01 ± 0.11	1.03 ± 0.097	0.947 ± 0.049
CCT8 (UniProt P50990)	0.976 ± 0.029	0.909 ± 0.033	0.823 ± 0.036	0.86 ± 0.12	0.842 ± 0.081	0.835 ± 0.063
UniProt P42285	1.07 ± 0.07	1.06 ± 0.035	1.09 ± 0.033	1.07 ± 0.031	1.2 ± 0.013	1.21 ± 0.066
CST3 (UniProt P01034)	0.964 ± 0.083	0.971 ± 0.063	1 ± 0.11	1.03 ± 0.11	1.05 ± 0.15	1.05 ± 0.14
GSTM2 (UniProt P28161)	0.96 ± 0.07	0.952 ± 0.054	0.886 ± 0.043	0.889 ± 0.035	0.911 ± 0.058	0.861 ± 0.056
UniProt O75400|O75400-2	1.35 ± 0.075	1.44 ± 0.086	1.65 ± 0.097	2.14 ± 0.13	2.39 ± 0.13	2.62 ± 0.2
UniProt P61201|P61201-2	0.9548 ± 0.0092	0.945 ± 0.031	0.9178 ± 0.005	0.968 ± 0.03	0.912 ± 0.043	0.916 ± 0.026
DCK (UniProt P27707)	0.955 ± 0.067	0.98 ± 0.052	0.914 ± 0.046	0.935 ± 0.093	0.933 ± 0.03	0.948 ± 0.044
XPA (UniProt P23025)	0.975 ± 0.021	0.979 ± 0.033	0.965 ± 0.054	1.02 ± 0.027	0.954 ± 0.1	0.968 ± 0.05
MTHFD2 (UniProt P13995)	1.02 ± 0.018	1.01 ± 0.02	0.995 ± 0.04	1.01 ± 0.043	1.01 ± 0.032	1 ± 0.026
